According to PubChem BioAssay AID1986 (Sanford-Burnham Center for Chemical Genomics, 2009):
Screen size: about 290,000 compounds; about 890 (0.31%) were called active. No stated cut-off is given here; in the data, active means inhibition mostly above about 52% (no sharp cut-off); inactive means mostly below about 76%. The list comes from a sample in which actives are over-represented; it also holds similar structures and randomly drawn compounds.

Test: inhibitors of HIV fusion peptide binding, primary screen, biochemical, uHTS, fluorescence dequenching (AID 1986)
Settings: cell-free peptide binding, 30 min, stronger effect = higher value
[1] = measured here: repeat confirmation average inhibition, at 18.6 µM

| Structure (SMILES) | inhibition (at 20 µM) | inhibition [1] |
| --- | --- | --- |
| CN(C)S(=O)(=O)c1cccc(-n2sc3ccccc3c2=O)c1 | -1.2% (inactive) |  |
| O=C(O)c1ccccc1Nc1ccccc1C(=O)O | 4% (inactive) |  |
| Cc1ccc(/C=C(\C#N)C(=O)Nc2cccc3ncccc23)o1 | 77.8% (active) |  |
| CCSc1nnc(-c2sc3nnc(-c4ccccc4)c(-c4ccccc4)c3c2N)o1 | 98.4% (active) |  |
| CCc1nnc(NS(=O)(=O)c2ccc(NC(=S)NC(=O)/C=C/c3ccccc3)cc2)s1 | 60.8% (active) |  |
| CC(=O)Nc1ccc(C(=O)N/N=C/C2CC3C=CC2C3)cc1 (centres undefined) | -0.7% (inactive) |  |
| CN(C)S(=O)(=O)c1cccc(C(=O)OCC(=O)NCc2ccc3c(c2)OCO3)c1 | 0.4% (inactive) |  |
| COc1ccc2c(n1)Sc1nc3ccccc3nc1N2 | 82.7% (active) |  |
| CC1(C)OC(=O)C(=Cc2ccc(-c3ccc(Cl)c(C(=O)O)c3)o2)C(=O)O1 | 36.9% (inactive) |  |
| COc1ccc(N=Cc2cc(Cc3ccccc3Cl)cc([N+](=O)[O-])c2O)cc1OC | 69.3% (inactive) | 19.7% |
| Cc1ccc(/C(N)=N/OC(=O)c2cccc(Cn3cc(C(F)(F)F)ccc3=O)c2)cc1 | -0.3% (inactive) |  |
| COc1ccc2nc(SCC(=O)Nc3nonc3C)[nH]c2c1 | 0.1% (inactive) |  |
| COc1ccccc1/C=C1\SC(=S)N(C(C(=O)O)c2ccccc2)C1=O (centres undefined) | 30.1% (inactive) |  |
| CCOC(=O)c1nc(S(C)(=O)=O)ncc1N1CCOCC1 | -2.9% (inactive) |  |
| O=C1/C(=C/c2ccc(N3CCCC3)cc2)NC(=S)N1C1CC1 | 65.9% (active) | 83.2% |
| COc1cccc(/C=c2\sc3nc(-c4cccs4)nn3c2=O)c1OC | 2.8% (inactive) |  |
| N#CCCN(/N=C/c1cccnc1)C1=NS(=O)(=O)c2ccccc21 | -1.4% (inactive) |  |
| N#C/C(=C\c1ccc(N2CCOCC2)o1)C(=O)Nc1ccc(O)cc1 | 148% (inactive) |  |
| COC(=O)/C(N=Nc1c(C)n(C)n(-c2ccccc2)c1=O)=C(\C)O | 2.8% (inactive) |  |
| COc1cc(C(=O)Oc2cc(C)[nH]c(=O)c2[N+](=O)[O-])cc(OC)c1OC | 0.4% (inactive) |  |
| Cc1ccc(-n2c(=O)c3ccc(C(=O)NCc4ccco4)cc3n(Cc3ccccc3C#N)c2=O)cc1 | -1.1% (inactive) |  |
| COc1ccc(OC)c(CNC(=O)CCSCc2ccc(F)cc2Cl)c1 | 0% (inactive) |  |
| Cc1c(C(=O)NC(c2ccccn2)C(F)(F)F)oc2c(F)cccc12 (centres undefined) | 0.9% (inactive) |  |
| CC(C)(C)C(=O)Nc1ccc(C(=O)Nc2cccc(Oc3ccc(C(=O)O)c(C(=O)O)c3)c2)cc1 | 37.8% (inactive) |  |
| Cc1ccc(Sc2ccc(/C=C3/C(=O)NN(c4ccccc4)C3=O)o2)cc1 | 9.4% (inactive) |  |
| O=C(O)c1ccc2c(c1)C1C=CCC1C(c1ccncc1)N2 (centres undefined) | 24.6% (inactive) |  |
| COC(=O)c1ccc(N2NC(=O)/C(=C/c3cc(OC)c(O)c(OC)c3)C2=O)cc1 | 138% (inactive) |  |
